Source: the supplement of paper PMC10849652
Targets with a hit are over-represented here; the source holds about 7,900 in all. About 0.6% of all pairs of compound and target were hits. A number with no mark means an inactive call.

Legend:
Test in all cases: log2 fold change, soluble protein after heating vs DMSO (PISA); higher = thermal stabilisation; K562 cells, 10 uM, 30 min; active = over 0.2 and 3.5 SD of the protein, either way, in both replicates (recomputed)
[1] = compound: CC[C@@H]1C(=O)N(C)c2cnc(Nc3ccc(C(=O)NC4CCN(C)CC4)cc3OC)nc2N1C1CCCC1
Procedure, shortened: (§1)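 Values are thermal stability changes relative to control samples and are taken from duplicates. They are stated as log2 fold changes. Before quantification by TMTpro 16plex LC-MS/MS with equalised channel sums, K562 cells at 2×10^6 cells/mL were treated with 10 μM compound for 30 min, heated in aliquots for 3 min across 48°C-58°C, pooled, extracted in PBS with 0.5% NP-40 at 4°C, and centrifuged at 21,000xg for 90 min to give the soluble supernatant.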

volasertib = compound: CC[C@@H]1C(=O)N(C)c2cnc(Nc3ccc(C(=O)N[C@H]4CC[C@H](N5CCN(CC6CC6)CC5)CC4)cc3OC)nc2N1C(C)C [volasertib]
Procedure, shortened: as §1

[2] = compound: CC[C@H](C)N1C=C(C2=C(C=C(C=C21)C3=CN=C(C=C3)N4CCNCC4)C(=O)NCC5=C(C=C(NC5=O)C)C)C
Procedure, shortened: as §1

epoxomicin = compound: CC[C@H](C)[C@@H](C(=O)N[C@@H]([C@@H](C)O)C(=O)N[C@@H](CC(C)C)C(=O)[C@]1(CO1)C)NC(=O)[C@H]([C@@H](C)CC)N(C)C(=O)C [epoxomicin]
Procedure, shortened: as §1

[3] = compound: CCn1c(C(=O)N(C2CC2)C2CC2)cc2c3c(ncn3C)c(Nc3cc(C)n(C)n3)nc21
Procedure, shortened: as §1

[4] = compound: CCn1cc(-c2ccnc3[nH]c(-c4cccc(CN(C)C)c4)cc23)c(-c2ccc(NC(=O)N(C)C)cc2)n1
Procedure, shortened: as §1

[5] = compound: CN(C)CC(=O)Nc1ccc2[nH]c(=O)c3ccccc3c2c1
Procedure, shortened: as §1

rosiglitazone = compound: CN(CCOC1=CC=C(C=C1)C[C@H]2C(=O)NC(=O)S2)C3=CC=CC=N3 (racemic) [rosiglitazone]
Procedure, shortened: as §1

[6] = compound: CN1C2=C(C3=C1C(=O)N(N=C3)CC4=CC(=CC=C4)N)SC(=C2)S(=O)C
Procedure, shortened: as §1

[7] = compound: CN1CCC(CNc2ccc3ncc(-c4cccc(OC(F)(F)F)c4)n3n2)CC1
Procedure, shortened: as §1

UniProt P28072, sequence (P28072 whole entry, looked up): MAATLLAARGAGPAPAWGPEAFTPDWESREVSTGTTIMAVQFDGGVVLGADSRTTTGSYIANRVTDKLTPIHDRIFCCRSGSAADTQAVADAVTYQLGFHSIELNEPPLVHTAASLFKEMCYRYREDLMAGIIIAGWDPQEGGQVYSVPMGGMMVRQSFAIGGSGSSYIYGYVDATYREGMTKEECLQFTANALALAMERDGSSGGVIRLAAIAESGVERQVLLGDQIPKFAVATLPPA
UniProt P13861, sequence (P13861 whole entry, looked up): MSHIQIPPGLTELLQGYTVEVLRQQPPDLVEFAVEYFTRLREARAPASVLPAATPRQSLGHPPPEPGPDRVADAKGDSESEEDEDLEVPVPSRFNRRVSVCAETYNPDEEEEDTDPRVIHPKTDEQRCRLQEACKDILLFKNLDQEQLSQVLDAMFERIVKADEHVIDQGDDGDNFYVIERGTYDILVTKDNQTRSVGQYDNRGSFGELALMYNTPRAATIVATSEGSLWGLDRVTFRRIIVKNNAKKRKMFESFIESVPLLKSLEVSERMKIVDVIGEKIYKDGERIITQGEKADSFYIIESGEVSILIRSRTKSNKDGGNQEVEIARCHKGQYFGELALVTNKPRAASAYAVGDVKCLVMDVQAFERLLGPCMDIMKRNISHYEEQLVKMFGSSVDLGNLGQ
UniProt Q6L8Q7, sequence (Q6L8Q7 whole entry, looked up): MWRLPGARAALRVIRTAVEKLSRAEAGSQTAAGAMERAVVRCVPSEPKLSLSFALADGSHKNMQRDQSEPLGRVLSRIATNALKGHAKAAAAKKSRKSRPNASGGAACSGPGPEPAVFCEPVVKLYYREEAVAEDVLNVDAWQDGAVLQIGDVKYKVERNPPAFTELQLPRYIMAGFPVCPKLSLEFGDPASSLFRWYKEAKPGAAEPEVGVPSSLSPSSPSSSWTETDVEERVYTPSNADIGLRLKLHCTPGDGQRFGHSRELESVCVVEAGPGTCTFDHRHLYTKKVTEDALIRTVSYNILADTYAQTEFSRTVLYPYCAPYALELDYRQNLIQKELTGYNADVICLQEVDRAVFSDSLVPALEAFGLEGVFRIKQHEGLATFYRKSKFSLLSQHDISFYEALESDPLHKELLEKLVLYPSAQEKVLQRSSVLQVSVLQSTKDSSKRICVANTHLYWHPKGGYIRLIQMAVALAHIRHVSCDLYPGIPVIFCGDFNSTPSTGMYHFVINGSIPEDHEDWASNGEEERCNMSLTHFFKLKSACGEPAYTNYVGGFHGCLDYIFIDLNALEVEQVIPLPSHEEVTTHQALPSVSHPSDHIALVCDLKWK
UniProt Q16512, sequence (Q16512 whole entry, looked up): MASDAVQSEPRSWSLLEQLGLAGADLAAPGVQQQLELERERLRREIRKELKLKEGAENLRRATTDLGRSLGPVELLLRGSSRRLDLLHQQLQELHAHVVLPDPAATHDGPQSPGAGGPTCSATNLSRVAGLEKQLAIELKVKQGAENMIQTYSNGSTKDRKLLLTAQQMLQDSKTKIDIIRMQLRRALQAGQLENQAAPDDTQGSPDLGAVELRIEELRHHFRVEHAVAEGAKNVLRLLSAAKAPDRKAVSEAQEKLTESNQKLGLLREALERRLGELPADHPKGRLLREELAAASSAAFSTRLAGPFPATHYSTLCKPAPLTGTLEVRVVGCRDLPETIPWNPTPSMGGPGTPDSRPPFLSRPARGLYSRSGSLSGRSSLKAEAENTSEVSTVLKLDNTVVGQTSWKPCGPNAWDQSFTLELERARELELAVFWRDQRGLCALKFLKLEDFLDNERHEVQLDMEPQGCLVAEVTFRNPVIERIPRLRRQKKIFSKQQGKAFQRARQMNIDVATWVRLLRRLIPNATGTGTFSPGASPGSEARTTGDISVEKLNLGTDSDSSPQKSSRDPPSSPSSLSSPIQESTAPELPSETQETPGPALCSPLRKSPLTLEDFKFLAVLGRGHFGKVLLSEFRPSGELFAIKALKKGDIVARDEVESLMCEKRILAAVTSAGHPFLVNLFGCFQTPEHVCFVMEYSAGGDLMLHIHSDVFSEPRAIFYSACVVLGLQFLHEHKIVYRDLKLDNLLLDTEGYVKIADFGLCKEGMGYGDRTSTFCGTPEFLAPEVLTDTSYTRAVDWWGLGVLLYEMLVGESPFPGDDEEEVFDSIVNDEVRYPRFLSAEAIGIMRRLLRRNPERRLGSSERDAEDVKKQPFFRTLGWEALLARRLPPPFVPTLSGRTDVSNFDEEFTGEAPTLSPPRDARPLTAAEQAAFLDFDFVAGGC
UniProt P31321, sequence (P31321 whole entry, looked up): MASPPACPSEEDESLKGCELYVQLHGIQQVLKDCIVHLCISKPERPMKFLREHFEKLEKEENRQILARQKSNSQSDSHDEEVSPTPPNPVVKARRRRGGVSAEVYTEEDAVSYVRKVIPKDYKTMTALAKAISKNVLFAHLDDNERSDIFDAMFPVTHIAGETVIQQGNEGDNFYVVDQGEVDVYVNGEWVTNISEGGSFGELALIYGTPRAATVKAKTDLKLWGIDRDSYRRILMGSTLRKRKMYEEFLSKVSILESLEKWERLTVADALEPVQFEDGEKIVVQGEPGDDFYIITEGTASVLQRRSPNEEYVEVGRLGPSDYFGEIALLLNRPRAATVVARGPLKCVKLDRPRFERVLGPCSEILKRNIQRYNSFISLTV
UniProt P28340, sequence (P28340 whole entry, looked up): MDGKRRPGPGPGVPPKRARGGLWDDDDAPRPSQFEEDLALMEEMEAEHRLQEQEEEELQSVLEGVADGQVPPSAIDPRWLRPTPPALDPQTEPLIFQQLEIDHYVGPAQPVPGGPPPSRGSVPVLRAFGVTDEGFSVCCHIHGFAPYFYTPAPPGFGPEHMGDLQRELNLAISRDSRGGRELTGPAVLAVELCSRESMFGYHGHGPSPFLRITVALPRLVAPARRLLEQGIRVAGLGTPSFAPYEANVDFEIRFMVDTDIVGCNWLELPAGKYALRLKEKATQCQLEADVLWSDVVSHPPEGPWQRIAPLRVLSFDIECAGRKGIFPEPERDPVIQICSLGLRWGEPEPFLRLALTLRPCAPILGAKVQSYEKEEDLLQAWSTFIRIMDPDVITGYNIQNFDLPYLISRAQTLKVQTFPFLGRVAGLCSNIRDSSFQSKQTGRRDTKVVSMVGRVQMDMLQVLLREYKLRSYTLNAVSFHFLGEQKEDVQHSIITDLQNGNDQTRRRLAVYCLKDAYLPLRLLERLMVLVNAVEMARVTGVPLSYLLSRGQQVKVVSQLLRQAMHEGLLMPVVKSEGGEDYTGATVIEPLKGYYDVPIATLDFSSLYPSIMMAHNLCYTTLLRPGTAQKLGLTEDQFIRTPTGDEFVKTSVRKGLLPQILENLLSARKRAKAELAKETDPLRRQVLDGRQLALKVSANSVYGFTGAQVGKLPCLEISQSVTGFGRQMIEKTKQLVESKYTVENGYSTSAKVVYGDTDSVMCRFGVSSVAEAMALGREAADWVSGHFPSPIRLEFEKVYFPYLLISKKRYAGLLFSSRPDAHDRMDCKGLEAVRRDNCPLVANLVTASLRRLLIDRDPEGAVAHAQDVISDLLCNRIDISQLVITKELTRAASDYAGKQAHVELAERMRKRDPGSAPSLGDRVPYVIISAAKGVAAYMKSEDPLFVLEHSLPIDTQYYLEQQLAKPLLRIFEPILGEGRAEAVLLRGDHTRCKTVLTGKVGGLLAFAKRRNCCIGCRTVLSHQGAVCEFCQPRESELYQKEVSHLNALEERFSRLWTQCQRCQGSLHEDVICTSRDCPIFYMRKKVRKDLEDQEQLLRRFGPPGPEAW
UniProt O95997, sequence (O95997 whole entry, looked up): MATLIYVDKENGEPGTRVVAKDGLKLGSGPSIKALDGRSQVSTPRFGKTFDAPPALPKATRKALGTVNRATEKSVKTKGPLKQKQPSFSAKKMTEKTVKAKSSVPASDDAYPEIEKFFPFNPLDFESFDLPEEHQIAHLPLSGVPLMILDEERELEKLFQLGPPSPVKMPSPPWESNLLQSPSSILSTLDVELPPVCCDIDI
UniProt Q9H300, sequence (Q9H300 whole entry, looked up): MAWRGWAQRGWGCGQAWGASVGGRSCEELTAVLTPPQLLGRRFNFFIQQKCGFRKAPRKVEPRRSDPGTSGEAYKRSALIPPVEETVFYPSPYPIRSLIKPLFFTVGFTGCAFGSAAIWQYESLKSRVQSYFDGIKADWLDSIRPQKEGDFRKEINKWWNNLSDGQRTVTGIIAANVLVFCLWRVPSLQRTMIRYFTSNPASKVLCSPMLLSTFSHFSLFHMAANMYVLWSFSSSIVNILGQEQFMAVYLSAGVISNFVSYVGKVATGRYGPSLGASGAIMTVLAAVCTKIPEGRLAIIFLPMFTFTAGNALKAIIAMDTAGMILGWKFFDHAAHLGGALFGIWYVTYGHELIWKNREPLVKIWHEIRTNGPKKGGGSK
UniProt O00233, sequence (O00233 whole entry, looked up): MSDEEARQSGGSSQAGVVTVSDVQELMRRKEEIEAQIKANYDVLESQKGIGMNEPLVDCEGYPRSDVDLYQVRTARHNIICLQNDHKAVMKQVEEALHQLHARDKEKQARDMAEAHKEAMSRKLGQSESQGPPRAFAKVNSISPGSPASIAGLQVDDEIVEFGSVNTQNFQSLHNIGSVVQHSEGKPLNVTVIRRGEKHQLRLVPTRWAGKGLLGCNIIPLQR
UniProt Q9Y3E5, sequence (Q9Y3E5 whole entry, looked up): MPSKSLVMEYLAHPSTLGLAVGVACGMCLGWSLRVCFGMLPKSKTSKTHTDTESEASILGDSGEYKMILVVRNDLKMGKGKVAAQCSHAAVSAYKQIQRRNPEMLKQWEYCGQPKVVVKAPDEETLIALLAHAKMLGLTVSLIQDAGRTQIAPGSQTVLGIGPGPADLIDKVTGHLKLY
UniProt Q8WUK0, sequence (Q8WUK0 whole entry, looked up): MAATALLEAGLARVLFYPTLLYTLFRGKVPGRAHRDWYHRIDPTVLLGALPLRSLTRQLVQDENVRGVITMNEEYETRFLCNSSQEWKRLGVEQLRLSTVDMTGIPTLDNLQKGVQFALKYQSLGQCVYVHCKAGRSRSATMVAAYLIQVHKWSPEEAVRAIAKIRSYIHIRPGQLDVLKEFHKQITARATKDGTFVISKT

| Target | log2 fold change [1] | log2 fold change (volasertib) | log2 fold change [2] | log2 fold change (epoxomicin) | log2 fold change [3] | log2 fold change [4] | log2 fold change [5] | log2 fold change (rosiglitazone) | log2 fold change [6] | log2 fold change [7] |
| --- | --- | --- | --- | --- | --- | --- | --- | --- | --- | --- |
| PSMD8 (UniProt P48556) | 0.054 | 0.25 | -0.01 | -0.286 (active) | 0.022 | 0.039 | -0.037 | -0.048 | 0.035 | 0.016 |
| PCLAF (UniProt Q15004) | 0.085 | 0.124 | -0.046 | 0.185 | 0.012 | 0.035 | -0.087 | -0.014 | 0.001 | 0.015 |
| PSMD9 (UniProt O00233) | -0.011 | 0.086 | 0.004 | -0.04 | -0.009 | -0.137 | -0.01 | 0.002 | -0.034 | 0.127 |
| PTPMT1 (UniProt Q8WUK0) | -0.298 | -0.127 | 0.002 | 0.088 | 0.044 | -0.051 | 0.012 | -0.012 | -0.006 | -1.21 (active) |
| PARL (UniProt Q9H300) | -0.059 | -0.008 | -0.009 | -0.076 | 0.031 | -0.062 | -0.035 | 0.035 | -0.004 | -0.134 |
| PRIM2 (UniProt P49643) | -0.119 | -0.285 (active) | 0.147 | 0.02 | -0.041 | -0.07 | 0.076 | 0.065 | 0.013 | -0.131 |
| PDCD6 (UniProt O75340) | -0.157 | -0.283 (active) | -0.006 | 0.031 | -0.005 | -0.01 | 0.007 | 0.025 | -0.041 | -0.057 |
| PRIM1 (UniProt P49642) | -0.097 | -0.249 | 0.093 | 0.088 | -0.072 | -0.018 | 0.117 | 0.048 | 0.052 | -0.12 |
| PI4K2A (UniProt Q9BTU6) | -0.075 | -0.081 | 0.009 | 0.027 | 0.037 | -0.023 | -0.014 | 0.055 | 0.009 | -0.146 |
| PKN1 isoform 2 (UniProt Q16512) | 0.005 | -0.105 | 0.084 | 0.014 | -0.185 | -0.038 | 0.009 | 0.06 | -0.021 | -0.772 (active) |
| PHLDB1 isoform 2 (UniProt Q86UU1) | -0.03 | -0.222 | -0.06 | 0.061 | -0.02 | -0.04 | -0.034 | 0.055 | -0.022 | -0.585 (active) |
| PSMB6 (UniProt P28072) | 0.029 | 0.195 | -0.055 | -0.241 (active) | 0.013 | 0.259 | -0.019 | -0.027 | 0.053 | 0.03 |
| PDE12 (UniProt Q6L8Q7) | -0.035 | -0.056 | -0.008 | 0.04 | 0.003 | -0.038 | 0.026 | 0.028 | -0.078 | -0.014 |
| PELO (UniProt Q9BRX2) | -0.017 | -0.387 | 0.09 | -0.058 | -0.068 | 0.007 | -0.017 | 0.085 | 0.138 | -0.312 |
| PTDSS1 (UniProt P48651) | 0.004 | 0.009 | -0.069 | -0.035 | -0.019 | 0.124 | 0 | 0.031 | 0.177 | -0.081 |
| PRKAR1B (UniProt P31321) | 0.024 | -0.054 | -0.067 | -0.063 | 0.119 | 0.12 | -0.001 | 0.042 | 0.127 | 0.43 (active) |
| PRKCQ (UniProt Q04759) | -0.11 | -0.17 | 0.031 | 0.001 | -0.028 | -0.047 | 0.021 | 0.049 | -0.014 | -0.496 (active) |
| PRCP (UniProt P42785) | -0.265 (active) | -0.291 (active) | -0.024 | -0.002 | 0.037 | 0.008 | 0.014 | 0.019 | 0.024 | -0.389 (active) |
| QKI (UniProt Q96PU8) | -0.008 | -0.1 | 0.084 | 0.049 | 0.022 | 0.023 | 0.034 | 0.041 | 0.017 | -0.172 |
| PSPC1 (UniProt Q8WXF1) | -0.046 | -0.167 | 0.1 | 0.031 | 0.003 | -0.054 | 0.012 | -0.058 | 0.041 | 0.029 |
| PRKAR2A (UniProt P13861) | 0.03 | -0.024 | 0.046 | -0.031 | -0.007 | -0.033 | 0.047 | 0.011 | 0.077 | 0.023 |
| POLD1 (UniProt P28340) | -0.061 | -0.239 (active) | 0.053 | 0.123 | 0 | -0.005 | 0.027 | -0.029 | -0.03 | -0.171 |
| PDE4DIP isoform 4 (UniProt Q5VU43) | 0.013 | 0.005 | -0.071 | -0.012 | -0.004 | -0.009 | -0.035 | 0.003 | -0.046 | 0.006 |
| PTRH2 (UniProt Q9Y3E5) | -0.004 | -0.09 | 0.013 | -0.018 | -0.003 | -0.067 | 0.057 | 0.001 | -0.042 | 0.018 |
| PTTG1 (UniProt O95997) | 0.105 | 0.124 | 0.008 | 0.293 (active) | 0.008 | 0.057 | -0.02 | 0.008 | 0.008 | -0.092 |
| PSMD5 (UniProt Q16401) | -0.112 | -0.225 (active) | 0.013 | 0.027 | 0 | -0.026 | -0.011 | 0.012 | -0.043 | -0.038 |
| PRKCD (UniProt Q05655) | 0.036 | -0.073 | 0.031 | -0.003 | 0.005 | -0.067 | -0.009 | 0.062 | -0.05 | -0.159 |
| PLBD2 (UniProt Q8NHP8) | -0.188 | -0.222 (active) | -0.034 | -0.015 | 0.024 | 0.029 | 0.008 | 0.009 | -0.029 | -0.21 |
| PCYT1A (UniProt P49585) | -0.219 | -0.332 (active) | 0.042 | 0.028 | -0.029 | -0.019 | 0.017 | 0.008 | -0.022 | -0.111 |
| POTEI (UniProt P0CG38) | -0.009 | -0.009 | -0.043 | -0.039 | -0.026 | 0.009 | -0.006 | -0.028 | -0.06 | 0.035 |
